Drawing on PubChem BioAssay AID2013 (Sanford-Burnham Center for Chemical Genomics, 2009), this text covers inhibition for 35 compounds.

The structures appear in SMILES notation. In all, about 290,000 compounds went through this assay and about 370 (0.13%) were called active. The sample holds actives, similar compounds and a random draw of the others, so the mix is not that of the screen.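 Rule for the calls: active = spots per cell inhibited over 60%, with over 100 cells counted and total cytoplasm intensity under 500,000; inconclusive = wells with under 100 cells, flagged as likely toxic; inactive = the rest.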 Results with a measured potency or affinity are listed apart.

This assay deals with G-protein coupled receptor 55 (Homo sapiens) (UniProt Q9Y2T6). As to the kind of experiment: inhibition of LPI-stimulated GPR55 beta-arrestin translocation – imaging, U2OS, beta-arrestin-GFP, LPI agonist, primary screen (AID 2013).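 Note: U2OS cells stably carrying GPR55 and arrestin-GFP stimulated by 5 µM LPI near EC80; imaged beta-arrestin-GFP aggregate spots per cell after agonist stimulation; plate controls were LPI-stimulated DMSO wells for no effect and DMSO wells without LPI for full effect.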 The following applies: LPI antagonism, at 10 µM, hits give high values.
Sequence of G-protein coupled receptor 55 (Homo sapiens) (Q9Y2T6 whole entry, looked up): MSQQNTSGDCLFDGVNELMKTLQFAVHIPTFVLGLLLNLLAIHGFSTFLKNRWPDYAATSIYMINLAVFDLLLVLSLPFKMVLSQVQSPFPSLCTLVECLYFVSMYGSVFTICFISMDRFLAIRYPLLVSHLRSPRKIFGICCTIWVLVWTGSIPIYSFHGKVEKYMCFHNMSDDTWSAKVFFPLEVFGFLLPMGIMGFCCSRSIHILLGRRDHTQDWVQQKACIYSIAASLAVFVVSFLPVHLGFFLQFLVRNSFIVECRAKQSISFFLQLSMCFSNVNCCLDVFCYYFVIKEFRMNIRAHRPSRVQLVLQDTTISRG
Broadly, the inhibition is the relative decrease from the control value, in per cent. In the case of `CC1=Nc2ccccc2/C1=C/c1c(O)n(C)c(=O)[nH]c1=O`, the inhibition is 1.1% (inactive). As for `NNP(=O)(CC(=O)c1ccccc1)c1ccccc1` (stereo not given), the inhibition is -7% (inactive).

With `CCOC(=O)C(O)(c1ccc(N(CC)C(=O)COc2ccccc2)cc1)C(F)(F)F` (stereo not given), the inhibition was 7.2% (inactive).

Regarding `Cc1cccc(-n2c(O)c(/C=C3/C(c4ccccc4)=Nc4ccccc43)c(=O)[nH]c2=O)c1`, the inhibition is 74.4% (active). Next, `COC(=O)C1=Nc2ccccc2/C1=C\c1c(O)n(-c2ccc(OC)cc2)c(=O)[nH]c1=O`: -7.2% (inactive). Next, `CCCc1nc2ccccc2c(=O)n1-c1ccc(OC)cc1`: 12.2% (inactive). Turning to `C#C[C@@]1(O)CCC2C3CCC4=C/C(=N/OCC(=O)NC(C(=O)NC(CC(C)C)C(=O)O)C(C)C)CC[C@]4(C)C3CC[C@@]21C` (stereo not given in full), the inhibition is 13.1% (inactive).

For `Cc1ccc2c(c1Cl)NC(C(=O)O)C1CC(Sc3ccccc3[N+](=O)[O-])C(Cl)C21` (stereo not given), the inhibition was 70.4% (active).

Regarding `O=C1NC(=O)N(Cc2ccccc2)C(=O)/C1=C\c1ccco1`, the inhibition is 22.2% (inactive). Next, `CCc1cc(=O)oc2cc(OCC(=O)N3C[C@H]4C[C@@H](C3)c3cccc(=O)n3C4)c(Cl)cc12`: -10.3% (inactive); `Oc1ccc(C(=C(Cl)Cl)c2ccc(O)cc2)cc1`: 94.8% (active); `Cc1nc2c(=O)n(C)c(=O)nc-2n(C)n1`: 23.5% (inactive). Next, `O=C1NC(=O)N(CCc2ccc(F)cc2)C(=O)/C1=C/c1cccs1`: 84.1% (inactive); `CN(Cc1ccccc1)C(=O)CN1CCCC1=O`: -7.6% (inactive). As to `Cc1ccccc1-n1c(O)c(/C=C2/C(c3ccccc3)=Nc3ccccc32)c(=O)[nH]c1=O`, the inhibition was 83% (active). Consider `O=C1NC(=O)N(CCc2ccc(F)cc2)C(=O)/C1=C/c1ccco1`, for which the inhibition is 95.4% (active). As for `COc1ccccc1-n1c(-c2ccccc2)nc2ccccc2c1=O`, the figure is -1.7% (inactive); as for `C=CCOc1ccc(CC2C(=O)N(C)C(=O)N(C)C2=O)cc1`, 11.7% (inactive); as for `O=c1[nH]c(=O)n(-c2ccccc2)c(O)c1/C=C1/C(c2ccccc2)=Nc2ccccc21`, 68.8% (active). Next, `O=C(O)c1cccc2c1NC(C(=O)O)C1CC(Sc3ccccc3[N+](=O)[O-])C(Cl)C21` (stereo not given): 17.5% (inactive). Next, `O=c1[nH]c(=O)n(-c2ccccc2F)c(O)c1/C=C1\C=Nc2ccccc21`: 21.1% (inactive); `O=c1[nH]c(=O)n(-c2cccc(F)c2)c(O)c1/C=C1\C=Nc2ccccc21`: 8.8% (inactive). `CCOC(=O)c1cc(C(O)(C(=O)OC)C(F)(F)F)c(/N=C/N(C)C)o1` (stereo not given): the inhibition was 14.3% (inactive). Next, `O=S(=O)(c1ccc(O)cc1)c1ccc(O)cc1`: 11% (inactive); `CC(=O)c1ccc2c(c1)C1C(Cl)C(Sc3ccccc3[N+](=O)[O-])CC1C(C(=O)O)N2` (stereo not given): 21.4% (inactive). In the case of `Cc1cccc(-n2c(O)c(/C=C/C=Nc3ccccc3)c(=O)[nH]c2=O)c1`, the inhibition was 0.7% (inactive). As for `CN1CCN(c2nc(N(C)C)oc(=O)c2C#N)CC1`, the figure is 2.9% (inactive); as for `Cc1cc(OCC(=O)N[C@@H](Cc2ccccc2)C(=O)O)c2c3c(c(=O)oc2c1)CCC3`, 1.6% (inactive). As to `CCn1nc(-c2ccccc2)nc2c(=O)n(C)c(=O)nc1-2`, the inhibition is 18.7% (inactive). Next, `CC12CCC3C(CC=C4CC(O)CCC43C)C1C/C(=C\c1ccccc1F)C2=O` (stereo not given): 1.4% (inactive). Next, `Cn1ncnc2c(=O)n(C)c(=O)nc1-2`: 79.3% (active); `C/C(=N\Nc1ccccc1)c1c(O)[nH]c(=O)[nH]c1=O`: -0.7% (inactive). Consider `COC(=O)C1=Nc2ccccc2/C1=C\c1c(O)n(-c2ccc(Br)cc2)c(=O)[nH]c1=O`, for which the inhibition was 0.3% (inactive).

For the compound `Cc1cc(C)nc(-n2c(C)nc3cc(Cl)ccc3c2=O)c1`, the inhibition is 14.5% (inactive). As for `O=S(=O)(NC1CCCC1)OCC(Cl)(Cl)Cl`, the figure is 0.6% (inactive).
